Binding signal data for 49 sequences are collected here from article PMC5892938, “SARNAclust: Semi-automatic detection of RNA protein binding motifs from immunoprecipitation data”.

The full ranking holds about 11,000 sequences; the median of “log2 fold change” is about 0.00022, and the highest 2% start at about 0.34. The list shows a part of the results.

The experiment addresses GST-SBP-SLBP (stem-loop binding protein) (Homo sapiens, UniProt Q14493 1-270). Description: targeted RNA Bind-n-Seq; RBNS binding buffer: 25 mM Tris pH 7.5, 150 mM KCl, 3 mM MgCl2, 0.1% Tween, 0.5 mg/mL BSA, 1 mM DTT; 27 nM protein, 750 pM RNA pool; temperature not stated; high values mean tight binding. The following applies: protein: recombinant; tags: N-terminal GST and SBP (pGEX6P1-SBP); structured_RNA. The essentials:
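Read counts per sequence supply the binding signal, defined as the DEseq fold change on a binary-logarithm scale. These counts came from RNA of a designed, T7-transcribed oligo pool at 750 pM that bound 27 nM of GST-SBP-tagged protein, made in Rosetta(DE3) pLysS E. coli and glutathione-purified, in RBNS binding buffer. The bound RNA was reverse transcribed with a 10-nucleotide barcoded primer, PCR-amplified and sequenced on a MiSeq with 200-cycle paired-end reads, then processed with FLASH and HISAT2 and collapsed by barcode.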
For the sequence “GGUCACGUCUCAAUCAACUCUUCCUCCAGGGAAACCCCUGGUUAACUCAACAGCUCGCAGUCAAG”, the binding signal amounted to 0.443 ± 0.293 log2 fold change.
On to “GGUCACGUCUCAAUCAACUCUUCCUCCAGGGAAAACCCUGGUAAACUCAACAGCUCGCAGUCAAG”, for which the binding signal turned out to be 0.339 ± 0.267 log2 fold change.
For “GGUCACGUCUCAAUCAACUCUUCGUCCAGGGAAAACCCUGGUUUUCUCAACAGCUCGCAGUCAAG”, the binding signal was 0.335 ± 0.277 log2 fold change.
With “GGUCACGUCUCAAUCAACUCUUCGUCCAGGGAAACCCCUGGUUUUCUCAACAGCUCGCAGUCAAG”, the binding signal was found to be 0.36 ± 0.292 log2 fold change.
As for “GGUCACGUCUCAAUCAACUCUUCGCCCAGGGAAACCCCUGGUAAUCUCAACAGCUCGCAGUCAAG”, the figure is 0.384 ± 0.343 log2 fold change; as for “GGUCACGUCUCAAUCAACUCAAUCUCCAGGGAAACCCCUGGUAAACUCAACAGCUCGCAGUCAAG”, 0.353 ± 0.274 log2 fold change; as for “GGUCACGUCUCAAUCAACUCAGUCUCCAGGGAAACCCCUGGUUUAUUCAACAGCUCGCAGUCAAG”, 0.458 ± 0.335 log2 fold change.
In the case of “GGUCACGUCUCAAUCAACUCAGUCCCCAGGGAAACCCCUGGUAUUUUCAACAGCUCGCAGUCAAG”, the binding signal was found to be 0.335 ± 0.368 log2 fold change.
Turning to “GGUCACGUCUCAAUCAACUCUUCUUCCAGGGAAAACCCUGGCAAACUCAACAGCUCGCAGUCAAG”, the binding signal came out at 0.378 ± 0.272 log2 fold change.
As to “GGUCACGUCUCAAUCAACUCUUCUUCCAGGGAAACCCCUGGUAAUCUCAACAGCUCGCAGUCAAG”, the binding signal stood at 0.352 ± 0.266 log2 fold change.
“GGUCACGUCUCAAUCAACUCUACUUCCAGGGAAAACCCUGGCAAACUCAACAGCUCGCAGUCAAG”: the binding signal was 0.31 ± 0.258 log2 fold change.
As for “GGUCACGUCUCAAUCAACUCAGUUUCCAGGGAAAUCCCUGGUUUAUUCAACAGCUCGCAGUCAAG”, the binding signal came out at 0.33 ± 0.289 log2 fold change.
Take “GGUCACGUCUCAAUCAACUCAGUCCCCAGGGAAAACCCUGGUUUUUUCAACAGCUCGCAGUCAAG”: the binding signal amounted to 0.518 ± 0.357 log2 fold change.
“GGUCACGUCUCAAUCAACUCUAAGGAGGGGGGGAAAACCCCUUUACCCUCAUCAUCAACAGCUCGCAGUCAAG”: the binding signal was 0.486 ± 0.425 log2 fold change.
Regarding “GGUCACGUCUCAAUCAACUCUAAGGAGGGGGGGAAAACCCCUUUACCCUCACACUCAACAGCUCGCAGUCAAG”, the binding signal is 0.396 ± 0.454 log2 fold change.
As for “GGUCACGUCUCAAUCAACUCUCAGGAGGGGGGGAAAACCCCUUUACCCUCAUCGUCAACAGCUCGCAGUCAAG”, the figure is 0.309 ± 0.421 log2 fold change.
“GGUCACGUCUCAAUCAACUCAACUGAGGGGGGGAAAACCCCUUUACCCUCCACAUCAACAGCUCGCAGUCAAG”: the binding signal worked out at 0.388 ± 0.423 log2 fold change.
In the case of “GGUCACGUCUCAAUCAACUCAACUGAGGGGGGGAAAACCCCUUUACCCUCCAAAUCAACAGCUCGCAGUCAAG”, the binding signal came out at 0.448 ± 0.446 log2 fold change.
“GGUCACGUCUCAAUCAACUCUCCAGAGGGGGGGAAAACCCCUUUACCCUCAACAUCAACAGCUCGCAGUCAAG”: the binding signal was 0.304 ± 0.431 log2 fold change.
Regarding “GGUCACGUCUCAAUCAACUCCCAAGAGGGGGGGAAAACCCCUUUACCCUCACUCUCAACAGCUCGCAGUCAAG”, the binding signal stood at 0.558 ± 0.444 log2 fold change.
Consider “GGUCACGUCUCAAUCAACUCAAUAGAGGGGGGGAAAACCCCUUUACCCUCCCAAUCAACAGCUCGCAGUCAAG”, for which the binding signal was determined as 0.325 ± 0.459 log2 fold change.
With “GGUCACGUCUCAAUCAACUCCCAAGAGGGGGGGAAAACCCCUUUACCCUCGUAAUCAACAGCUCGCAGUCAAG”, the binding signal was determined as 0.444 ± 0.442 log2 fold change.
For the sequence “GGUCACGUCUCAAUCAACUCUUACGAGGGGGGGAAAACCCCUUUGCCCUCAACAUCAACAGCUCGCAGUCAAG”, the binding signal is 0.326 ± 0.377 log2 fold change.
For the sequence “GGUCACGUCUCAAUCAACUCUCACGAGGGGGGGAAAACCCCUUUACCCUCAAAUUCAACAGCUCGCAGUCAAG”, the binding signal stood at 0.315 ± 0.408 log2 fold change.
As for “GGUCACGUCUCAAUCAACUCUUACGAGGGGGGGAAAACCCCUUUACCCUCAAAUUCAACAGCUCGCAGUCAAG”, the binding signal was determined as 0.37 ± 0.399 log2 fold change.
For the sequence “GGUCACGUCUCAAUCAACUCUUACGAGGGGGGGAAAACCCCUUUGCCCUCAAAUUCAACAGCUCGCAGUCAAG”, the binding signal turned out to be 0.347 ± 0.395 log2 fold change.
“GGUCACGUCUCAAUCAACUCUUCAGAGGGGGGGAAAACCCCUUUACCCUCCUAAUCAACAGCUCGCAGUCAAG”: the binding signal came out at 0.368 ± 0.433 log2 fold change.
“GGUCACGUCUCAAUCAACUCUUCAGAGGGGGGGAAAACCCCUUUACCCUCCGUUUCAACAGCUCGCAGUCAAG”: the binding signal worked out at 0.44 ± 0.434 log2 fold change.
As for “GGUCACGUCUCAAUCAACUCGUUUUCAGGAGUUUACUCCUGCUUAUUCAACAGCUCGCAGUCAAG”, the figure is 0.329 ± 0.222 log2 fold change; as for “GGUCACGUCUCAAUCAACUCAAAAGAGGGGGGGAAAACCCCUUUGCCCUCGAUAUCAACAGCUCGCAGUCAAG”, 0.336 ± 0.363 log2 fold change; as for “GGUCACGUCUCAAUCAACUCACAAGAGGGGGGGAAAACCCCUUUGCCCUCCGUAUCAACAGCUCGCAGUCAAG”, 0.416 ± 0.404 log2 fold change.
On to “GGUCACGUCUCAAUCAACUCACAAGAGGGGGGGAAAACCCCUUUGCCCUCGAUAUCAACAGCUCGCAGUCAAG”, for which the binding signal is 0.468 ± 0.396 log2 fold change.
For the sequence “GGUCACGUCUCAAUCAACUCCCACGAGGGGGGGAAAACCCCUUUACCCUCUCAAUCAACAGCUCGCAGUCAAG”, the binding signal was 0.362 ± 0.418 log2 fold change.
With “GGUCACGUCUCAAUCAACUCCCACGAGGGGGGGAAAACCCCUUUACCCUCAACCUCAACAGCUCGCAGUCAAG”, the binding signal came out at 0.335 ± 0.423 log2 fold change.
As to “GGUCACGUCUCAAUCAACUCCCACGAGGGGGGGAAAACCCCUUUACCCUCACACUCAACAGCUCGCAGUCAAG”, the binding signal is 0.366 ± 0.434 log2 fold change.
As for “GGUCACGUCUCAAUCAACUCAAUCGAGGGGGGGAAAACCCCUUUGCCCUCAUCUUCAACAGCUCGCAGUCAAG”, the figure is 0.419 ± 0.432 log2 fold change.
On to “GGUCACGUCUCAAUCAACUCAAACGAGGGGGGGAAAACCCCUUUGCCCUCAUCUUCAACAGCUCGCAGUCAAG”, for which the binding signal is 0.58 ± 0.399 log2 fold change.
For the sequence “GGUCACGUCUCAAUCAACUCCUCAGAGGGGGGGAAAACCCCUUUACCCUCAAUAUCAACAGCUCGCAGUCAAG”, the binding signal worked out at 0.394 ± 0.424 log2 fold change.
Turning to “GGUCACGUCUCAAUCAACUCCUCAGAGGGGGGGAAAACCCCUUUACCCUCGUCCUCAACAGCUCGCAGUCAAG”, the binding signal turned out to be 0.382 ± 0.44 log2 fold change.
As to “GGUCACGUCUCAAUCAACUCAAUAGAGGGGGGGAAAACCCCUUUACCCUCAAACUCAACAGCUCGCAGUCAAG”, the binding signal was 0.319 ± 0.424 log2 fold change.
“GGUCACGUCUCAAUCAACUCAACAGAGGGGGGGAAAACCCCUUUACCCUCAAUAUCAACAGCUCGCAGUCAAG”: the binding signal stood at 0.362 ± 0.427 log2 fold change.
As for “GGUCACGUCUCAAUCAACUCCCUCGAGGGGGGGAAAACCCCUUUACCCUCAUCGUCAACAGCUCGCAGUCAAG”, the figure is 0.532 ± 0.391 log2 fold change.
Regarding “GGUCACGUCUCAAUCAACUCCCUCGAGGGGGGGAAAACCCCUUUACCCUCAUUAUCAACAGCUCGCAGUCAAG”, the binding signal worked out at 0.395 ± 0.38 log2 fold change.
Turning to “GGUCACGUCUCAAUCAACUCAAUCCCCAGGGAAAGCCCUGGUAUUCUCAACAGCUCGCAGUCAAG”, the binding signal is 0.378 ± 0.274 log2 fold change.
Regarding “GGUCACGUCUCAAUCAACUCUAUUCCCAGGGAAAGCCCUGGUAUUUUCAACAGCUCGCAGUCAAG”, the binding signal turned out to be 0.387 ± 0.281 log2 fold change.
As for “GGUCACGUCUCAAUCAACUCUAUCCCCAGGGAAAGCCCUGGUAUAUUCAACAGCUCGCAGUCAAG”, the figure is 0.366 ± 0.305 log2 fold change; as for “GGUCACGUCUCAAUCAACUCUAUUCCCAGGGAAAGCCCUGGCUAUCUCAACAGCUCGCAGUCAAG”, 0.342 ± 0.296 log2 fold change.
For the sequence “GGUCACGUCUCAAUCAACUCUAUUCCCAGGGAAAGCCCUGGUAUUCUCAACAGCUCGCAGUCAAG”, the binding signal was determined as 0.307 ± 0.273 log2 fold change.
As to “GGUCACGUCUCAAUCAACUCUAUCCCCAGGGAAAUCCCUGGUAUAUUCAACAGCUCGCAGUCAAG”, the binding signal came to 0.333 ± 0.304 log2 fold change.
